A selection: hits, their analogues and other compounds. The true share with any hit is near 6.8%.
C_diff_growth: C. difficile growth inhibition | Clostridium difficile clinical isolate growth, OD600, 24 h; active compounds read low | growth activity, negative = inhibition, % at 16 µg/mL (by protocol) | 0.25% of 86,000 active;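 active means mean growth activity at or below -80% and every replicate also at or below -80%; inconclusive means mean at or below -80% but some replicate above -80%; inactive means mean growth activity above -80%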;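 further: 0% = DMSO wells and -100% = levofloxacin 16 µg/mL wells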
T_cruzi_growth-1: T. cruzi proliferation inhibition | T. cruzi beta-gal in NIH3T3, GalScreen luminescence, 90 h | inhibition, % at 8.34 µM | 5.9% of 77,000 active | AID 624255;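 active means mean inhibition above about 93%, with at least 55% of replicates each passing it, limit read from the data, passing the limit was not always enough; inconclusive means only one of those two conditions holds; inactive means neither condition holds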
Pf_Dd2_inh: P. falciparum Dd2 growth inhibition. SYBR Green, 72 h; active compounds read low. activity change, % at 10 µM. 2.3% of 94,000 active. AID 1159554; in the data active means activity change below about -80%; inconclusive means no clear call, values can overlap the other calls
T_cruzi_growth-2: Trypanosoma cruzi proliferation inhibition | T. cruzi beta-gal in NIH3T3, GalScreen luminescence, 90 h | shares compounds with T_cruzi_growth-1 | AID 651739 | 72% of 5,600 active | inhibition, % at 8.35 µM;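 active means mean replicate inhibition above about 95% and at least 55% of replicates individually reaching it, limit read from the data; inconclusive means only one of the two criteria is met; inactive means neither criterion is met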
T_cruzi_growth-3: Trypanosoma cruzi proliferation inhibition | shares compounds with T_cruzi_growth-1 | T. cruzi beta-gal in NIH3T3, GalScreen luminescence, 90 h | inhibition, % at 2.09 µM | 21% of 5,600 active | AID 651740;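 active means mean inhibition above about 95%, with at least 55% of replicates also reaching it, limit read from the data; inconclusive means meets just one of the two conditions; inactive means meets neither condition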;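 further: plate controls were neutral control median for no effect and positive control median for full effect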
3T3_cytotox: NIH/3T3 (mouse) viability loss | shares compounds with T_cruzi_growth-1 | NIH/3T3 viability, CellTiter-Glo ATP luminescence, 90 h | cytotoxicity (signal decrease), % at 8.35 µM | 14% of 5,600 active;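 active means mean signal decrease across replicates above about 35% based on untreated-well scatter, with enough replicates individually passing, limit read from the data; inconclusive means no rule stated though some were filed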;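 further: 0% = median of neutral control wells and 100% = median of positive control wells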
NIH3T3_tox_2: cytotoxicity in mouse NIH/3T3 fibroblasts; shares compounds with T_cruzi_growth-1; NIH/3T3 viability, CellTiter-Glo ATP luminescence, 90 h; inhibition, % at 24.9 µM; 56% of 5,600 active;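 active means mean loss of cell viability signal at or above a set limit, and enough replicates individually reaching it; inconclusive means meets only the mean limit or only the replicate share; inactive means meets neither condition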;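 further: 0% = median of neutral control wells and 100% = median of positive control wells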
An asterisk follows results filed as active; ? = inconclusive; . = no result shown.

SMILES C_diff_growth T_cruzi_growth-1 Pf_Dd2_inh T_cruzi_growth-2 T_cruzi_growth-3 3T3_cytotox NIH3T3_tox_2
C[C@H]1CN([C@@H](C)CO)S(=O)(=O)c2ccc(-c3ccccc3F)cc2O[C@H]1CN(C)Cc1cccnc1 2 95* -31 99* 84 67* 49*
CO[C@H](CN(C)S(=O)(=O)c1ccc(F)cc1)[C@H](C)CN([C@@H](C)CO)S(=O)(=O)c1cccc(Cl)c1 . 91 -30 . . . .
C[C@H]1CN([C@@H](C)CO)C(=O)c2cc(NC(=O)NC3CCCCC3)ccc2O[C@@H]1CN(C)Cc1ccccc1 -8 3 -7 . . . .
CO[C@H]1CN(C)C(=O)c2cc(NS(=O)(=O)c3ccc(Cl)cc3)ccc2OC[C@@H](C)N(C(=O)NC(C)C)C[C@@H]1C . 31 . . . . .
C[C@H](NC(=O)[C@@H]1[C@@H](CO)[C@@H]2Cn3c(cccc3=O)[C@H]1N2Cc1ccccc1)c1ccccc1 -6 86 -3 . . . .
Cc1ccc(S(=O)(=O)Nc2ccc3c(c2)C(=O)N([C@H](C)CO)C[C@@H](C)[C@H](CN(C)S(=O)(=O)c2ccccc2)OCCCC[C@@H](C)O3)cc1 -1 107* -58 106* 88 22 -3
C[C@H](CO)N1C[C@H](C)[C@H](CN(C)S(=O)(=O)c2ccc(Cl)cc2)OCCCC[C@H](C)Oc2ccc(NC(=O)Nc3cccc4ccccc34)cc2C1=O -3 98* -22 111* 102* 26 ?
O=C(C[C@@H]1CC[C@@H]2NC[C@@H](O)COC[C@H]2O1)NCCN1CCCC1 . -35 -11 . . . .
Cc1ccc(-c2ccc3c(c2)O[C@H](CN(C)C(=O)Nc2ccc(F)cc2)[C@H](C)CN([C@@H](C)CO)S3(=O)=O)cc1 -2 119* 11 97* 86 -7 21
O=C(C[C@@H]1CC[C@H]2[C@@H](COC[C@@H](O)CN2S(=O)(=O)c2ccc(Cl)cc2)O1)NCc1ccc(Cl)c(Cl)c1 . 88 -1 . . . .
CCc1nc(N2[C@H](CO)[C@@H](c3ccccc3-c3ccccc3F)[C@@H]2C#N)sc1C 3 . 17 . . . .
COc1ccccc1-c1ccc([C@H]2[C@@H](CO)N[C@@H]2CNC(=O)C2CCC2)cc1 -5 . 21 . . . .
C[C@H](CO)N1C[C@H](C)[C@H](CN(C)Cc2ccc(Oc3ccccc3)cc2)OCc2cn(nn2)CCCC1=O . -4 6 . . . .
CC(C)C#Cc1ccc([C@@H]2[C@H](C#N)N(C(=O)C3CCC3)[C@H]2CO)cc1 8 ? -17 104* 73 15 34*
CN(C)CC(=O)N1[C@H](C#N)[C@@H](c2ccc(C#CC3CCCCC3)cc2)[C@H]1CO 0 109* -21 107* 73 1 102*
COc1ccc2c3c(n(C)c2c1)[C@H](CO)N(C(=O)NC(C)C)CC31CN(Cc2nccs2)C1 -14 . -3 . . . .
O=C(N[C@@H]1CC[C@@H](CCn2cc(-c3ccccn3)nn2)O[C@@H]1CO)c1ccncc1 -1 -16 -18 . . . .
Cc1noc(C)c1NC(=O)Nc1ccc2c(c1)C(=O)N([C@@H](C)CO)C[C@H](C)[C@H](CN(C)C(=O)NC(C)C)O2 . 100 19 . . . .
C[C@H]1CN([C@@H](C)CO)S(=O)(=O)c2ccc(-c3ccc(F)cc3)cc2O[C@H]1CN(C)C(=O)C1CCCCC1 3 112* -49 96* 57 21 101*
C[C@@H]1CCCCO[C@@H](CN(C)C(=O)Nc2ccccc2)[C@H](C)CN([C@H](C)CO)C(=O)c2cc(NS(=O)(=O)c3ccccc3)ccc2O1 . . -57 . . . .
COCC#Cc1cnc2c(c1)C(=O)N([C@@H](C)CO)C[C@@H](C)[C@@H](CN(C)C(=O)Nc1cc(F)ccc1F)O2 -3 . 12 . . . .
COc1cccc(-c2ccc([C@@H]3[C@H](CO)N4CCCCN(S(=O)(=O)c5cn(C)cn5)C[C@@H]34)cc2)c1 -3 35 2 . . . .
C[C@@H]1CN([C@H](C)CO)S(=O)(=O)c2ccc(C#CC(C)(C)O)cc2O[C@@H]1CN(C)C(=O)C1CC1 . -21 21 . . . .
C[C@H]1CN([C@@H](C)CO)C(=O)c2cc(C#CCN(C)C)cnc2O[C@@H]1CN(C)Cc1ccccc1F -1 52 -41 . . . .
C[C@@H]1CCCCO[C@@H](CN(C)C(=O)Nc2ccccc2)[C@@H](C)CN([C@H](C)CO)C(=O)c2cc(NC(=O)Cc3ccccc3)ccc2O1 . 6 -19 . . . .

From PubChem BioAssay
